Screening data from PubChem BioAssay.
Only some compounds are listed: those with a hit (about 1.8% of all), similar ones and a draw of the others.
VLA-4 inh – inhibition in a human VLA-4 binding assay. P13612. VLA-4 expressing cells, ligand binding flow cytometry. inhibition, % (about 7 µM as worked out from the volumes in the protocol). 330,000 tested, 0.2% active. AID 2557; in the data active means inhibition above about 50%
APOBEC3G inh – inhibitors of human APOBEC3G DNA deaminase; Q9HC16; recombinant A3G, ssDNA deamination FAM/TAMRA fluorescence; inhibition, % at 20 µM; 330,000 tested, 0.28% active;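 active means inhibition of at least 40% at 20 µM, with no more than 30% in the related APOBEC3A deaminase screen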;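 further: plate controls were DMSO wells with A3G for no effect and wells lacking A3G enzyme for full effect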
A3A deaminase – human APOBEC3A DNA deaminase inhibition | P31941 | recombinant A3A, FAM/TAMRA ssDNA deamination fluorescence | inhibition, % at 20 µM | 330,000 tested, 0.41% active | AID 493011;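 active means at least 40% inhibition at 20 µM here, with at most 30% in a related deaminase screen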;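 further: plate controls were A3A with DMSO for no effect and wells lacking A3A enzyme for full effect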
NRP1-CendR mod – NRP-1/CendR interaction modulation; AID 602438; 360,000 tested, 0.85% active; FAM-RPARPAR peptide binding to NRP-1, fluorescence polarization; inhibition, % at 25 µM;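 active means inhibition or corrected inhibition above about 18%, plus a signal ratio from 0.5 to 1.5, limit read from the data, passing the limit was not always enough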
Target sequence (O14786 whole entry, looked up): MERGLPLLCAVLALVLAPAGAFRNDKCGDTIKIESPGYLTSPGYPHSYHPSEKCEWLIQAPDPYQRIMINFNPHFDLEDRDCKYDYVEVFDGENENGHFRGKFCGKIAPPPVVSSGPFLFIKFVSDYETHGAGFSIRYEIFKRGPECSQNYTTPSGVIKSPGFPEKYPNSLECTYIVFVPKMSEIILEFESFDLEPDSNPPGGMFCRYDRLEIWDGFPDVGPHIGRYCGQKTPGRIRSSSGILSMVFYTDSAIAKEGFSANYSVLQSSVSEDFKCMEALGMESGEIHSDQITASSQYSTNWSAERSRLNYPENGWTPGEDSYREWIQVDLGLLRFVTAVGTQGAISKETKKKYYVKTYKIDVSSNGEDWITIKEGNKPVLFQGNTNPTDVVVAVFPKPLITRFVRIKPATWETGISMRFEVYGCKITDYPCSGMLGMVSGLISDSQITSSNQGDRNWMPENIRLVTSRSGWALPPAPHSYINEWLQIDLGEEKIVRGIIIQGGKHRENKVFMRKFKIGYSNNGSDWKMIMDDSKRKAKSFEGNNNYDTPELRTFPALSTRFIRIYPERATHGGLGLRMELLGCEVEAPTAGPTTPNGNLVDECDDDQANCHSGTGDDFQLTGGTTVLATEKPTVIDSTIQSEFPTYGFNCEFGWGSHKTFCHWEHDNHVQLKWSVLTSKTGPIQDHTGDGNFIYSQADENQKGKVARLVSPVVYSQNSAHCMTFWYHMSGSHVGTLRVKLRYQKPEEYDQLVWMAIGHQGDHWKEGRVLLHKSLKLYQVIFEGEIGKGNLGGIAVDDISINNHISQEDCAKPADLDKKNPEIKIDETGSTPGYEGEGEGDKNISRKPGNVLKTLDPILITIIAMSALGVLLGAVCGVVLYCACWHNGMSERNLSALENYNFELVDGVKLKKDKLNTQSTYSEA
beta cell repl – MIN6 beta-cell proliferation induction; AID 2380; 330,000 tested, 0.29% active; proliferation, % at 10 µM; MIN6 cells proliferation, ATPlite luminescence, 48 h; cells starved in 0.2% serum; 100% = growth in 10% serum;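 active means compounds whose signal lies at least 3.5 SD above the mean of all wells on their plate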;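 further: 0% = DMSO-treated cells in low-serum medium and 100% = 10% serum control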
A3A conf – confirmation of human APOBEC3A DNA deaminase inhibitors. 1,400 tested, 63% active. recombinant A3A, ssDNA deaminase UDG fluorescence assay. shares compounds with A3A deaminase. inhibition, % at 20 µM;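 active means inhibition reaching a set limit, 80% of the first screen's cutoff, at 20 µM in any replicate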;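 further: plate controls were DMSO wells with A3A for no effect and wells lacking A3A enzyme for full effect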
UDG ctr A3A – inhibits UDG, flagging false APOBEC3A inhibitors | AID 504714 | 1,000 tested, under 10 active | UDG counterscreen, FAM/TAMRA uracil oligo fluorescence | shares compounds with A3A deaminase | inhibition, % at 20 µM; call rule not given here
The depositor's hits bear a star; . = not tested or not shown.

SMILES	VLA-4 inh	APOBEC3G inh	A3A deaminase	NRP1-CendR mod	beta cell repl	A3A conf	UDG ctr A3A
O=C(O)c1ccc2c3c(cccc13)C(=O)N(c1ccccc1)C2=O	-1.8	26.0	63.2*	-8.7	-1.2	55.3*	-3.0
CCc1nn(CCCC(=O)N2CCC(C)CC2)c(=O)c2cc3occc3n12	-5.2	-1.9	40.2*	12.3	8.2	-6.9	-1.2
COc1ccc(/C=C(\NC(=O)c2ccc(C)cc2)C(=O)Nc2ccc(C(=O)O)cc2)cc1	7.7	-4.7	-1.1	5.2	-2.6	.	.
Nc1ccc2nc(SCC(=O)Nc3ccc(N4CCOCC4)c(Cl)c3)sc2c1	7.5	13.5	41.3*	12.8	-5.0	54.8*	-2.4
CSc1cccc(NC(=O)CN(C2CCCCC2)S(C)(=O)=O)c1	-7.4	-6.6	64.9*	-12.1	-2.5	-5.8	-2.3
COc1ccc(N2C(=NC(=O)C3CCCCC3)SC3CS(=O)(=O)CC32)cc1Cl (centres undefined)	7.8	-6.3	-3.7	-1.7	-0.1	.	.
O=C(NC(=S)NN1CCOCC1)c1cc(Br)ccc1Cl	-0.5	-5.0	1.2	-16.0	0.5	.	.
COC(=O)c1cc(CNC(=O)Cc2ccsc2)ccc1OC	5.6	-8.9	-0.9	-8.3	0.0	.	.
Cc1cc(CSc2ccc(Cl)cc2)ccc1N	.	.	.	1.8	.	.	.
Cc1cc(OCC(=O)OCC(=O)N(C)C2CCS(=O)(=O)C2)ccc1Cl (centres undefined)	.	-6.4	-3.7	0.7	-3.0	.	.
Cc1cc(Br)ccc1NC(=O)CN(C)C(=O)Cn1c(=O)cnc2ccccc21	8.4	15.4	66.3*	2.7	2.8	52.2*	-2.0
NC(=S)Nn1c(-c2ccccc2)nc2ccccc2c1=O	-0.8	-3.2	41.6*	0.4	-0.1	1.9	-3.0
CN(CC(=O)N1CCN(Cc2ccccc2)CC1)C(=O)Cc1ccc(Cl)c(Cl)c1	1.9	1.1	50.1*	-3.1	-1.6	34.3*	-3.4
Cc1c(NC(=O)c2c(F)cccc2F)c(=O)n(-c2ccccc2)n1C	1.7	-4.8	-1.3	-12.0	0.8	.	.
CCN(CC(=O)NCC(=O)Nc1ccc(Br)cc1C)Cc1ccccc1	-1.3	-7.5	40.1*	4.3	0.0	8.0	5.0
COCCn1c(C)cc(C(=O)COC(=O)c2cc3c(s2)CCC3)c1C	-4.6	18.3	43.2*	9.8	1.7	27.3*	-2.9
Cc1n[nH]c(C)c1S(=O)(=O)N1CCC(C(=O)N2CCn3c2nc2ccccc23)CC1	-14.7	-3.5	98.4*	-16.3	-1.8	-5.8	-3.6
CC(=O)Nc1ccc2c(COC(=O)CC3Sc4ccccc4NC3=O)cc(=O)oc2c1 (centres undefined)	2.9	16.2	50.0*	-36.6	1.5	50.9*	4.8
CC(=O)C1=CCC(c2ccccc2)N(S(=O)(=O)c2cccc(C)c2)C1 (centres undefined)	.	.	.	-1.8	.	.	.
O=C1Nc2ccccc2SC1c1ccccc1 (centres undefined)	4.4	.	.	0.9	.	.	.
COc1ccc(NC(=O)COC(=O)c2cc3c(s2)CCC3)cc1	3.9	9.8	40.5*	-0.7	0.3	32.5*	-1.5
S=c1[nH]nc(-c2cccc(Cl)c2)n1Cc1ccccc1	27.4	2.5	-7.2	-10.2	2.3	.	.
CN(C)c1cccc(NC2=CC(=[N+]3CCOCC3)CC(C)(C)C2)c1	-10.0	18.0	40.7*	9.9	-0.7	18.2	.
CCCCc1c(C)nc2ccc(OC)cc2c1SCCC(=O)O	-17.2	5.7	42.0*	0.0	-3.4	26.6	.
N#C/C(=C/c1ccc(OCc2ccc(C(=O)O)cc2)cc1)C(=O)Nc1ccccc1	-0.3	16.4	78.9*	-15.9	-2.6	75.3*	-2.5
SMILES	VLA-4 inh	APOBEC3G inh	A3A deaminase	NRP1-CendR mod	beta cell repl	A3A conf	UDG ctr A3A
CCOC(=O)c1c(NC(N)=O)sc(C)c1C	9.1	1.4	-2.4	2.5	1.0	.	.
O=C(CSc1nccc(=O)[nH]1)N1N=C2/C(=C/c3ccco3)CCCC2C1c1ccco1 (centres undefined)	6.4	26.7	45.9*	-28.1	-1.9	34.1*	0.4
Cc1cc(C)nc(SCC(=O)N/N=C/c2cccn2-c2cccc(C(F)(F)F)c2)n1	-5.9	9.8	42.0*	0.4	0.9	17.2	.
Cc1cc(C(=O)N/N=C/c2cc(Br)c(Br)o2)n[nH]1	-8.7	15.6	58.0*	-10.0	0.1	36.6*	-0.2
Cc1cccc2cc3c(NC(=O)C(C)(C)C)nn(CC(C)C)c3nc12	12.9	-2.5	2.1	1.1	-2.5	.	.
C/C(=N/Nc1ccccc1C(=O)O)c1cccs1	5.2	-5.1	-7.3	-5.2	-2.2	.	.
NC(=O)c1c(NC(=O)CSc2nnc(Cc3ccccc3)n2Cc2ccco2)sc2c1CCC2	-4.4	-4.1	2.9	2.3	-1.6	.	.
CCCCn1c(N)c(N(CCOC)C(=O)C2CCN(C(=O)c3ccc(F)cc3)CC2)c(=O)[nH]c1=O	4.0	-12.0	3.0	2.9	2.1	.	.
COCCCNC(=S)NNC(=O)c1cc(C2CC2)nc2ccccc12	5.2	-8.8	-0.3	5.1	-2.1	.	.
Cc1nc(NCCc2ccccc2)c2nnn(Cc3ccccc3)c2n1	-78.9	-4.9	-5.3	6.6	-1.7	.	.
Cc1cc(C)c(S(=O)(=O)N2CCCCC2CCNC(=O)C(=O)NCCN2CCOCC2)c(C)c1 (centres undefined)	12.2	-4.2	0.8	-16.0	0.6	.	.
Cc1ccc(CCCOC(=O)C[N+]2(C)CCOCC2)cc1	4.0	23.8	42.2*	-1.8	-2.3	89.1*	4.1
Cc1ccc(SC(C)C(=O)NCc2ccncc2)cc1 (centres undefined)	.	6.9	49.8*	-4.7	-1.5	18.1	.
COc1ccc(/C=C(\NC(=O)c2ccccc2)C(=O)OC[C@@H]2CCC[N+]3(C)CCCCC23)cc1OC (some centres undefined)	-3.2	11.0	66.9*	11.5	-3.2	67.2*	3.9
Cc1ccc(-c2c(C)cc3oc(=O)cc(-c4ccccc4)c3c2C)cc1	.	1.7	0.8	14.0	.	.	.
O=C(NCc1ccccc1Cl)c1cc(=O)[nH]c2ccccc12	-2.7	2.6	51.6*	-19.9	-2.0	15.3	.
COCCN(C(=O)COC(=O)Cc1c[nH]c2ccccc12)c1c(N)n(Cc2ccccc2)c(=O)[nH]c1=O	-7.4	-4.8	-3.3	-0.8	3.0	.	.
COc1ccc(NC(=O)C(=O)N2N=C3CCCCC3C2(O)C(F)(F)F)cc1 (centres undefined)	-2.1	10.0	55.4*	5.6	0.1	54.4*	-1.0
CCC(=O)Nc1ccc(-c2nnc(SCC(=O)Nc3nccs3)n2C)cc1	4.1	28.7	52.7*	-4.5	-0.1	13.5	.
CCc1nnc(NC(=O)C2CCN(C(=O)c3ccco3)CC2)s1	-10.6	-2.1	-0.9	-0.9	0.3	.	.
CCN1CCN(c2ccc(NC(=O)c3ccc4c(c3)OCCO4)cc2C)CC1	.	19.3	74.3*	-5.5	-2.1	73.5*	-0.9
CC(C)CCNC(=O)c1cc(-c2ccco2)nc2ccccc12	-4.1	-0.4	-0.8	-1.7	-1.5	.	.
CC1(C(=O)Nc2ccc3c(c2)OCCO3)CCN1C(=O)c1cccc(F)c1 (centres undefined)	.	.	.	-3.6	.	.	.
CCS(=O)(=O)N1Cc2ccccc2CC1C(=O)Nc1ccc(F)c(F)c1F (centres undefined)	3.7	-7.3	-1.9	-5.3	-2.4	.	.
CCN1CCN(c2ccc(NC(=O)c3cc4ccccc4cc3OC)cc2C)CC1	11.4	7.0	41.5*	-2.7	-7.8	72.7*	-4.0
